Assay results: PubChem BioAssay (Tox21)
Where “and” joins values, the source holds several entries; their conditions need not be identical. Identical values can stand only once. Inconclusive results are not listed. Entries that show only a call come without a potency. Some compounds were tested as several samples or in several runs, with calls that do not always agree. Calls of active or inactive are those of the source. Unless noted, calls follow the shape of the dose curve; as a rule, active = well fitted curve in the direction sought with a large enough effect in the repeat runs; inconclusive = weak or mixed curves; inactive = no such curve, though single readings can be large; an effect the other way counts as inactive or inconclusive.

Legend:
[1] = qHTS assay to identify small molecule antagonists of the estrogen related receptor (ERR) signaling pathway from Tox21 library (AID 1224848); also: nearly all actives have a fitted effect of over 50% in size; also: potency is read from the fitted curve at half-maximal effect
Summary of the method: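 ERR reporter cell line (from NTP) seeded 2,000 cells/well, rested 6 h at 37 C/5% CO2, then pin-dosed with compounds in DMSO. After 18 h at 37 C, ONE-Glo added; luminescence read after 30 min at room temperature.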

[2] = qHTS assay to identify small molecule agonists of the estrogen related receptor (ERR) signaling pathway from Tox21 library (AID 1224849; calls by dose curve; also: nearly all actives have a fitted effect of over 15% in size); conditions: ERR reporter cell line, ONE-Glo luciferase, 18 h
Summary of the method: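 We plated ERR reporter cells, waited 6 h, added compounds in DMSO by pin tool and incubated them 18 h at 37 C. ONE-Glo was then added and luminescence read after 30 min.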

[3] = qHTS RealTime-Glo MT Cell Viability Assay in HepG2 cells - 24 hour (AID 1224867); also: nearly all actives have a fitted effect of over 50% in size; also: potency is read from the fitted curve at half-maximal effect
Summary of the method: (§1)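 Tox21 10K library screened in qHTS format on HepG2 cells carrying RealTime-Glo reagents. Compounds were added after a 5 h preincubation, and the luminescent signal from continuous culture was measured repeatedly during 40 h treatment.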

[4] = A CellTox Green Cytotoxicity Assay to monitor cytotoxicity in HEK293 cells - 0 hour (AID 1224869); also: nearly all actives have a fitted effect of over 50% in size
Summary of the method: (§2)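 Each value comes from one timepoint of a single continuous run in which HEK293 cells with CellTox Green were exposed to compound for up to 40 h at 37 C, dye fluorescence rising with cell death.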

[5] = qHTS RealTime-Glo MT Cell Viability Assay in HepG2 cells - 40 hour (AID 1224870); also: nearly all actives have a fitted effect of over 50% in size; also: potency is read from the fitted curve at half-maximal effect
Summary of the method: (§3)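 HepG2 cells (600/well) mixed with RealTime-Glo MT reagent, settled 5 h at 37 C/5% CO2 before compound addition. Nonlytic NanoLuc luminescence from viable-cell prosubstrate reduction read repeatedly during 40 h treatment at 37 C.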

[6] = A CellTox Green Cytotoxicity Assay to monitor cytotoxicity in HEK293 cells - 40 hour (AID 1224871); also: nearly all actives have a fitted effect of over 45% in size; also: potency is read from the fitted curve at half-maximal effect
Summary of the method: as §2

[7] = qHTS RealTime-Glo MT Cell Viability Assay in HEK293 cells - 16 hour (AID 1224872); also: nearly all actives have a fitted effect of over 50% in size; also: potency is read from the fitted curve at half-maximal effect
Summary of the method: (§4)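 Luminescence generated by NanoLuc from substrate produced by living HEK293 cells served as the viability signal. Each value reflects the reading at its stated time point during continuous 40 h compound exposure at 37 C.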

[8] = qHTS RealTime-Glo MT Cell Viability Assay in HepG2 cells - 8 hour (AID 1224873); also: nearly all actives have a fitted effect of over 55% in size; also: potency is read from the fitted curve at half-maximal effect
Summary of the method: as §3

[9] = A CellTox Green Cytotoxicity Assay to monitor cytotoxicity in HEK293 cells - 24 hour (AID 1224875); also: nearly all actives have a fitted effect of over 45% in size
Summary of the method: as §2

[10] = A CellTox Green Cytotoxicity Assay to monitor cytotoxicity in HepG2 cells - 16 hour (AID 1224876); also: nearly all actives have a fitted effect of over 45% in size
Summary of the method: (§5)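 Continuous culture of HepG2 cells with a membrane-impermeant DNA dye; rising fluorescence marks dead cells. Compound exposure lasted up to 40 h at 37 C, with reads every 8 h from 0 h.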

[11] = qHTS RealTime-Glo MT Cell Viability Assay in HepG2 cells - 32 hour (AID 1224877); also: nearly all actives have a fitted effect of over 55% in size; also: potency is read from the fitted curve at half-maximal effect
Summary of the method: as §1

[12] = A CellTox Green Cytotoxicity Assay to monitor cytotoxicity in HepG2 cells - 24 hour (AID 1224878); also: nearly all actives have a fitted effect of over 45% in size
Summary of the method: as §5

[13] = A CellTox Green Cytotoxicity Assay to monitor cytotoxicity in HepG2 cells - 40 hour (AID 1224879); also: nearly all actives have a fitted effect of over 40% in size; also: potency is read from the fitted curve at half-maximal effect
Summary of the method: as §5

[14] = qHTS assay to identify small molecule agonists of the hypoxia (HIF-1) signaling pathway - cell viability counter screen (AID 1224844; calls by dose curve; also: nearly all actives have a fitted effect of over 50% in size; also: potency is read from the fitted curve at half-maximal effect)
Summary of the method: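 Luminescent ATP content (CellTiter-Glo, 30 min, room temperature) served as the viability measure in HRE-bla ME-180 cells exposed to compounds for 17 hrs in low-serum medium (0.5% dialyzed FBS).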

[15] = qHTS assay to identify small molecule agonists of H2AX - cell viability counter screen (AID 1224847; calls by dose curve; also: top concentration of the series differs between compounds; nearly all actives have a fitted effect of over 30% in size)
Summary of the method: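 Read-out: CellTiter-Glo luminescence, 30 min RT. Cells: wild-type CHO-K1, 1000/well, 10% FBS, plated overnight at 37C. Treatment: 15 concentrations, 3 hr, 37C, 0.76% DMSO.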

[16] = qHTS RealTime-Glo MT Cell Viability Assay in HEK293 cells - 32 hour (AID 1224868); also: nearly all actives have a fitted effect of over 50% in size; also: potency is read from the fitted curve at half-maximal effect
Summary of the method: as §4

[17] = qHTS RealTime-Glo MT Cell Viability Assay in HEK293 cells - 40 hour (AID 1224874); conditions: RealTime-Glo luminescence; max response: stronger effect = lower value; also: nearly all actives have a fitted effect of over 50% in size; also: potency is read from the fitted curve at half-maximal effect
Summary of the method: (§6)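 qHTS format; HEK293 cells with NanoLuc/prosubstrate reagent, 37 C/5% CO2 for 5 h pre-dosing; compounds 23 nL in DMSO; luminescence at each time point reflects viable cells.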

[18] = qHTS RealTime-Glo MT Cell Viability Assay in HEK293 cells - 0 hour (AID 1224880)
Summary of the method: as §6

[19] = qHTS assay to identify small molecule agonists of H2AX (AID 1224845; active = well fitted activation curve with a large enough effect in the signal ratio in the repeat runs, not every such curve was filed as active; the % refers to the signal ratio)
Summary of the method: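 Wild-type CHO-K1 cells, plated overnight, exposed 3hr at 37C to 15 concentrations (0.76% DMSO final). Lysed, then HTRF anti-pH2AX (S139) cryptate and anti-H2AX-d2 antibodies, 24 hr room temperature; 665/620 nm emission read.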

## Nc1c(N=Nc2ccc(-c3ccc(N=Nc4cc(S(=O)(=O)O)c5ccccc5c4N)cc3)cc2)cc(S(=O)(=O)O)c2ccccc12
[1]
  Potency: 24.3 µM (active)
[2]; at 92.4 µM (top of the series)
  activity change, positive = activation: -40.2% (inactive)
[3]
  Potency: 48.9 µM (active)
[4]
  Potency: inactive
[5]
  Potency: 48.9 µM (active)
[6]
  Potency: inactive
[7]
  Potency: 38.9 µM (active)
[8]
  Potency: 38.9 µM (active)
[9]
  Potency: inactive
[10]
  Potency: inactive
[11]
  Potency: 48.9 µM (active)
[12]
  Potency: inactive
[13]
  Potency: inactive

## CN1CCc2cccc3c2[C@H]1Cc1ccc(O)c(O)c1-3
[14]
  Potency: 39.3 µM (active) and 16.3 µM (active)
[15]
  Potency: inactive
[1]
  Potency: 24.6 µM (active) and 18.1 µM (active)
[2]; at 42.5 µM (top of the series)
  activity change, positive = activation: -69.6% (inactive) and -53% (inactive)
[2]; at 92.4 µM (top of the series)
  activity change, positive = activation: -66.3% (inactive)
[3]
  Potency: 44.1 µM (active) and 16.3 µM (active) and 23.9 µM (active)
[16]
  Potency: 15.7 µM (active) and 8.17 µM (active) and 23.9 µM (active)
[4]
  Potency: inactive
[5]
  Potency: 18.3 µM (active)
[6]
  Potency: 55.5 µM (active) and inactive
[7]
  Potency: 15.7 µM (active) and 10.3 µM (active)
[8]
  Potency: 49.5 µM (active)
[17]
  Potency: 15.7 µM (active) and 10.3 µM (active) and 21.3 µM (active)
[9]
  Potency: inactive
[10]
  Potency: inactive
[11]
  Potency: 49.5 µM (active) and 16.3 µM (active)
[12]
  Potency: inactive
[13]
  Potency: 49.5 µM (active) and 18.3 µM (active) and inactive
[18]
  Potency: inactive

## CC(C)NCC(O)c1ccc(O)c(O)c1 (stereo unspecified)
[14]
  Potency: inactive
[15]
  Potency: inactive
[1]
  Potency: inactive
[2]; at 42.5 µM (top of the series)
  activity change, positive = activation: 7.23% (inactive)
[2]; at 92.4 µM (top of the series)
  activity change, positive = activation: 4.56% (inactive) and 1.6% (inactive)
[3]
  Potency: inactive
[16]
  Potency: 43.1 µM (active) and inactive
[4]
  Potency: inactive
[5]
  Potency: inactive
[6]
  Potency: inactive
[7]
  Potency: 48.4 µM (active) and inactive
[8]
  Potency: inactive
[17]
  Potency: 38.4 µM (active)
  max response: 1.41% (inactive)
[9]
  Potency: inactive
[10]
  Potency: inactive
[11]
  Potency: inactive
[12]
  Potency: inactive
[13]
  Potency: inactive
[18]
  Potency: inactive

## CC1(C)S[C@@H]2[C@H](NC(=O)[C@H](N)c3ccccc3)C(=O)N2[C@H]1C(=O)O
[14]
  Potency: inactive
[19]
  Potency: inactive
[15]
  Potency: inactive
[4]
  Potency: inactive
[6]
  Potency: inactive
[9]
  Potency: inactive
[10]
  Potency: inactive
[12]
  Potency: inactive
[13]
  Potency: inactive
